12-LOX inh = blocks human arachidonate 12S-lipoxygenase; purified 12hLO, xylenol orange hydroperoxide absorbance; 580,000 compounds, 1.1% hits; P18054; Potency, µM (titrated, usually from 108 µM), for the others: at the top dose activity change, negative = inhibition, hits mostly inhibitors; AID 1671190; also: potency is read from the fitted curve at half-maximal effect
Target sequence (P18054 whole entry, looked up): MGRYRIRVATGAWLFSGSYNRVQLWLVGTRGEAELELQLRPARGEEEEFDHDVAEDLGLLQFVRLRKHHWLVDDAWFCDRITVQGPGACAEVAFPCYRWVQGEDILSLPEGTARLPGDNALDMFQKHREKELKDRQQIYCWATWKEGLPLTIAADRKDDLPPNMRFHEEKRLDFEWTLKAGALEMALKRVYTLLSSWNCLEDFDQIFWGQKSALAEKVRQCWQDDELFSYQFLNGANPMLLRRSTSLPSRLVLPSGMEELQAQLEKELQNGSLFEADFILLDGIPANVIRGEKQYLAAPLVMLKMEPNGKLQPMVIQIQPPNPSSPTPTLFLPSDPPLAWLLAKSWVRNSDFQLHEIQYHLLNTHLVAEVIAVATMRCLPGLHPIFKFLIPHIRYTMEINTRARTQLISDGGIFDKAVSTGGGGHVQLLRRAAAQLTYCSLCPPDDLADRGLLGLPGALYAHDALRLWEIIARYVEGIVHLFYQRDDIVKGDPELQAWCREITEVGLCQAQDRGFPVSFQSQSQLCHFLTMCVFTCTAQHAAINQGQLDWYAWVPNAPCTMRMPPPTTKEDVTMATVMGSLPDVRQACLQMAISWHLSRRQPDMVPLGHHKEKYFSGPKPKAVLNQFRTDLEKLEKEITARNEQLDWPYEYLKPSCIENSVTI
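Hydroperoxide product was detected by ferrous iron/xylenol orange as the 573 to 405 nm absorbance ratio. Arachidonic acid at 40 uM (final) was turned over for 30 min at room temperature by 150 nM human 12hLO, pH 7.0 Hepes buffer, after 15 min compound preincubation.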
IL1B secr inh = blocks inflammasome-driven IL-1 beta release. 360,000 compounds, 4.7% hits. THP-1 LPS/ATP IL-1B secretion, AlphaLISA, 16 h; active compounds read low. activity change, % at 57.5 µM; in the data active = activity change below about -50%; inconclusive = mostly about -30% to -49%
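THP-1 cells pretreated 1 hr with compounds (up to 57.5 uM final), then stimulated with LPS (250 ng/mL final) plus ATP (1.25 mM final); secreted IL-1B measured by AlphaLISA after 16 hr, decreased signal indicating inhibition.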
HT1080-NT tox = kills 2HG-producing HT-1080-NT fibrosarcoma cells | 360,000 compounds, 1.6% hits | Potency, µM (top dose mostly 46.1 µM), for the others: at the top dose activity, negative = less viability, hits mostly cytotoxic | HT-1080-NT fibrosarcoma viability, CellTiter-Glo ATP luminescence, 48 h;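 also: NT is the 2HG producing partner of a matched IDH1 knockdown line; potency is read from the fitted curve at half-maximal effect; 0% = DMSO-treated cells and -100% = media-only wells without cells; nearly all actives have a fitted effect of over 55% in size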
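Toxicity toward the 2HG-producing NT line was scored as %Activity, normalised to DMSO and no-cell wells, from CellTiter-Glo luminescence after 48 hours' treatment.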
DT40 TDP1 no CPT = qHTS for Inhibitors of human tyrosyl-DNA phosphodiesterase 1 (TDP1): qHTS in cells in absence of CPT | Potency, µM (highest dose often 46.2 µM), for the others: at the highest dose activity change, negative = growth inhibition, usual class: inhibitors | DT40 Tdp1-/- hTDP1 cells, no CPT, ATP luminescence, 48 h | 420,000 compounds, 15% hits | AID 686978, 2013; also: potency is read from the fitted curve at half-maximal effect; nearly all actives have a fitted effect of over 55% in size
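Camptothecin absent (DMSO only). Human TDP1-complemented DT40 knockout cells, 400 cells/well, 37 °C for minimum 48 hr; ATP measured via CellTiter-Glo, 30 min dark incubation, luminescence.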
TDP1 cell CPT = DT40-hTDP1 cell growth loss with CPT; AID 686979; chicken DT40 Tdp1-/-;hTDP1 cells + 20 nM CPT, ATP luminescence, 48 h; 420,000 compounds, 12% hits; Potency, µM (series often up to 46.2 µM), for the others: at the top dose activity change, negative = growth inhibition, most hits filed as inhibitors; also: potency is read from the fitted curve at half-maximal effect; nearly all actives have a fitted effect of over 55% in size
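Cell growth measured by CellTiter-Glo luminescence after a minimum 48 h, 37 C compound exposure with 20 nM CPT in Tdp1-knockout DT40 cells stably expressing hTDP1, seeded 400/well; qHTS titration format.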
HT1080 IDH1KD tx = HT-1080 IDH1 knockdown cell toxicity (counter line) | 360,000 compounds, 2% hits | Potency, µM (series often up to 46.1 µM), for inactives: top-dose activity, negative = toxicity, usual class: cytotoxic | AID 686971 | HT-1080 IDH1 knockdown viability, ATP luminescence, 48 h;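 also: potency is read from the fitted curve at half-maximal effect; 0% = DMSO wells and -100% = cell-free medium wells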
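Knockdown cells (IDH1KD HT-1080) received compounds 2 h after plating at 750 cells/well and were kept 48 h at 37 °C in 5% FBS RPMI. A CellTiter-Glo luminescence read gave % activity for curve fitting.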
Active calls of the source: *; ! = a repeat was not active; [ ] = remark or other dose. The entries come from a sample that favours hits as a whole. Unless noted, calls follow the shape of the dose curve; as a rule, active = well fitted curve in the direction sought with a large enough effect; inconclusive = small, poorly fitted or top-dose-only effect, or another doubt; inactive = no such curve, though single readings can be large; an effect the other way counts as inactive or inconclusive. Unless noted, % is scaled to controls: 0 for no effect and ±100 for the full control effect.

`O=C(NC(c1ccccc1)C(Cl)Cl)c1ccccc1` (stereo not given) gave 12-LOX inh 1%, IL1B secr inh 8, HT1080-NT tox 8%, DT40 TDP1 no CPT -8%, TDP1 cell CPT -11% and HT1080 IDH1KD tx 5%.
For Cc1cccc(-c2nnc3n2N=C(c2ccccc2Br)CS3)c1 the results were 12-LOX inh 0%, IL1B secr inh -3, HT1080-NT tox -26%, DT40 TDP1 no CPT 21µM*, TDP1 cell CPT 21µM* and HT1080 IDH1KD tx -29%.
`COc1cccc(C(=O)Nc2ccc(C(=O)c3ccncc3)cc2)c1` gave 12-LOX inh -6%, IL1B secr inh -10, HT1080-NT tox inconclusive, DT40 TDP1 no CPT inconclusive, TDP1 cell CPT inconclusive and HT1080 IDH1KD tx -26%.
`CCOC(=O)[C@@H]1[C@H]2COc3cc(OC)ccc3[C@@H]2N2C(=O)N(c3ccc(Br)cc3)C(=O)[C@@]12C` gave 12-LOX inh -2%, IL1B secr inh -1, HT1080-NT tox 19%, DT40 TDP1 no CPT inconclusive, TDP1 cell CPT inconclusive and HT1080 IDH1KD tx 0%.
For O=C1NC(=NC2CCCCC2)C2(CCCN(Cc3ccc(F)cc3)C2)N1c1cccnc1 (stereo not given) the results were 12-LOX inh 8%[6.33 µM].
For COc1ccccc1CC(=O)Nc1ccc(S(=O)(=O)N2CCCCC2)cc1 the results were 12-LOX inh -20%, IL1B secr inh -17, HT1080-NT tox 0%, DT40 TDP1 no CPT inconclusive, TDP1 cell CPT -19% and HT1080 IDH1KD tx -4%.
For CCCC/C(O)=C1\C(=O)CC(C)(C)CC1=Nc1ccc(OC)cc1 the results were 12-LOX inh -2%, IL1B secr inh inconclusive, HT1080-NT tox -2%, DT40 TDP1 no CPT inconclusive, TDP1 cell CPT inconclusive and HT1080 IDH1KD tx -2%.
`COc1ccc(C(C[N+](=O)[O-])c2c(C)cc3ccccn23)cc1` (stereo not given) gave 12-LOX inh inconclusive, IL1B secr inh -7, HT1080-NT tox inconclusive, DT40 TDP1 no CPT 18µM*, TDP1 cell CPT 10µM* and HT1080 IDH1KD tx inconclusive.
For COc1cccc(Nc2nc3ccccc3c(=O)[nH]2)c1 the results were 12-LOX inh -13%, IL1B secr inh 0, HT1080-NT tox -10%, DT40 TDP1 no CPT -30%, TDP1 cell CPT -20% and HT1080 IDH1KD tx 0%.
`CCOc1ccc(NC(=S)N(Cc2ccc(N(C)C)cc2)Cc2ccco2)cc1` gave 12-LOX inh 15%, IL1B secr inh -19, HT1080-NT tox 6%, DT40 TDP1 no CPT 16µM*, TDP1 cell CPT inconclusive and HT1080 IDH1KD tx 5%.
`O=C(CC[C@@H]1CNC(=O)[C@@H]2C[C@H](NC(=O)Nc3cccc(Cl)c3)CN12)NCc1cccnc1` gave 12-LOX inh 45µM*.
`CCCN(CCC)S(=O)(=O)N1CCCC(c2nncn2C)C1` (stereo not given) gave 12-LOX inh -5%.
`Oc1ccc(CN2CCCCC2)nc1-c1ccccc1` gave 12-LOX inh 1%, IL1B secr inh 1, HT1080-NT tox 17%, DT40 TDP1 no CPT -16%, TDP1 cell CPT 0% and HT1080 IDH1KD tx 13%.
Screening COc1ccc(Cc2nnc(C(=O)NCCN3CCN(c4cccc(Cl)c4)CC3)o2)cc1OC returned 12-LOX inh 22%.
`CC(NC(=O)/C=C/c1cccnc1)c1ccc(C(F)(F)F)cc1` (stereo not given) gave 12-LOX inh 1%.
COc1ccc2sc(-c3ccc(S(C)(=O)=O)cc3)c(-c3ccc(SC)cc3)c2c1 was read as 12-LOX inh -3%, IL1B secr inh -10, HT1080-NT tox 0%, DT40 TDP1 no CPT inconclusive, TDP1 cell CPT 26µM* and HT1080 IDH1KD tx -3%.
O=C(CSc1nc2ccccc2s1)NC1CCSc2ccc(F)cc21 (stereo not given) was read as 12-LOX inh 39%.
Screening CN(C)C1(CNC(=O)c2ccc(OC3CCN(C(=O)C4CC4)CC3)cc2)CCCCC1 returned 12-LOX inh 7%.
Cc1c(Nc2ncccc2C(=O)O)cccc1C(F)(F)F was read as 12-LOX inh -3%, IL1B secr inh 22, HT1080-NT tox -1%, DT40 TDP1 no CPT 4µM*!, TDP1 cell CPT inconclusive and HT1080 IDH1KD tx 12%.
CCOc1cc(/C=C/c2cccc[n+]2C)ccc1OCC(=O)Nc1ccc(C)cc1 was read as 12-LOX inh inconclusive, IL1B secr inh -71*, HT1080-NT tox -1%, DT40 TDP1 no CPT 16µM*, TDP1 cell CPT 21µM* and HT1080 IDH1KD tx -5%.
`CN(Cc1ccccc1)C(=O)CC(c1ccccc1)c1cc(Cl)ccc1O` (stereo not given) gave 12-LOX inh -17%, IL1B secr inh -29, HT1080-NT tox inconclusive, DT40 TDP1 no CPT 21µM*, TDP1 cell CPT 23µM* and HT1080 IDH1KD tx inconclusive.
For COc1ccc(C2CC(=O)c3c(C)nc(N4CCN(C=O)CC4)nc3C2)c(OC)c1 (stereo not given) the results were 12-LOX inh -5%.
For COC(=O)CN(CC(=O)NC(=O)NCC(F)(F)F)Cc1ccccc1 the results were 12-LOX inh -33%.
For O=C(NCCc1ccc2c(c1)OCCO2)c1ccc(NC(=O)c2ccco2)cc1 the results were 12-LOX inh 11%.
COc1cccc(N2C(=O)NC(=NC3CCCC3)C23CCN([S+](=O)([O-])c2cccc(C(F)(F)F)c2)C3)c1 (stereo not given) was read as 12-LOX inh 1%[6.33 µM].
`C/C=C/c1ccc(OCCCCNCc2ccco2)c(OC)c1` gave 12-LOX inh -28%, IL1B secr inh -58*, HT1080-NT tox -30%, DT40 TDP1 no CPT inconclusive, TDP1 cell CPT 26µM* and HT1080 IDH1KD tx inconclusive.
For O=C(CSc1nc(C2CC2)n(-c2ccccc2)n1)N1CCN(c2ccc(F)cc2)CC1 the results were 12-LOX inh 15%.
N#Cc1ccc(-c2nc3c(Cl)cc(C(F)(F)F)cn3c2Cc2ccsc2)cc1 was read as 12-LOX inh inconclusive, IL1B secr inh 17, HT1080-NT tox -4%, DT40 TDP1 no CPT -11%, TDP1 cell CPT -9% and HT1080 IDH1KD tx -5%.
`COC(=O)C1=CN(c2cccc(OCc3ccccc3)c2)C(N)=C(C#N)C1c1ccccc1` (stereo not given) gave 12-LOX inh 3%, IL1B secr inh 8, HT1080-NT tox 3%, DT40 TDP1 no CPT inconclusive, TDP1 cell CPT inconclusive and HT1080 IDH1KD tx 1%.
For CC1(Cc2ccc(F)cc2)C(=O)Nc2ccc(-c3cccnc3)cc21 (stereo not given) the results were 12-LOX inh -1%, IL1B secr inh 91, HT1080-NT tox 10%, DT40 TDP1 no CPT 10µM*, TDP1 cell CPT 23µM* and HT1080 IDH1KD tx 6%.
`O=C(/C=C/NNC(=O)c1ccccc1)c1ccc(Br)cc1` gave 12-LOX inh inactive, IL1B secr inh 81, HT1080-NT tox inconclusive, DT40 TDP1 no CPT 4.6µM*, TDP1 cell CPT 3.3µM* and HT1080 IDH1KD tx inconclusive.

High-throughput results deposited in PubChem BioAssay by National Center for Advancing Translational Sciences (NCATS).
